MazEF act: activators of E. coli MazEF toxin-antitoxin RNase; P0AE70; FAM/BHQ RNA-DNA oligo cleavage fluorescence, 5 h; activation, % at 20 µM; 350,000 compounds, 0.32% hits; AID 504720; in the data active = activation above about 50%
Target sequence (P0AE70 whole entry, looked up): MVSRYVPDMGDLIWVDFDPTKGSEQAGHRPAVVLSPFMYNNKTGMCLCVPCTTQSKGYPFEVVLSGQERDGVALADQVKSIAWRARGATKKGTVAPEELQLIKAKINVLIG
3CLpro inhibitor: SARS-CoV 3CLpro protease inhibition; recombinant SARS-CoV 3CLpro, quenched FRET peptide cleavage; inhibition, % at 6 µM; 290,000 compounds, 0.14% hits; AID 1706; in the data active = inhibition above about 12%
PriA SSB inh: inhibitors of Klebsiella pneumoniae PriA binding to SSB C-terminal tail; AID 1272365; 430,000 compounds, 0.6% hits; inhibition, % at 33 µM; AlphaScreen SSBct-PriA binding, biotinylated peptide; in the data active = inhibition mostly above about 37%, no sharp cut-off; inactive = mostly below about 20%;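 also: plate controls were negative control peptide for no effect and reference peptide for full effect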
Y pestis TopoI: blocks Yersinia pestis topoisomerase I activity | Y. pestis Topo-I cleavage product accumulation, plate reader | activity, % at 10 µM | 360,000 compounds, 0.064% hits | AID 504884; in the data active = activity above about 50%, passing the limit was not always enough
* hit, by the source's call; i = inactive; nt = not tested or not shown; + = active, no number; ! = a repeat was not active. This is a sample that favours compounds with a hit; in the whole collection about 0.9% have one here.

SMILES	MazEF act	3CLpro inhibitor	PriA SSB inh	Y pestis TopoI
O=C(CS(=O)(=O)c1ccc(F)cc1)NCCS(=O)(=O)c1ccccc1	1	-1	58*	-5
Cc1[nH]n(-c2ccccc2)c(=O)c1C=Nc1ccc2[nH]c(=O)[nH]c2c1	90*	5	-1	3
N#C/C(C(=O)Oc1ccccc1)=C1\C=Cc2ccccc2N1	50*	2	nt	8
O=C(NCCCS(=O)(=O)N1CCN(c2ncccn2)CC1)c1ccc(S(=O)(=O)N2CCOCC2)cc1	nt	nt	-19	nt
CCOC(=O)C1=CN(Cc2cccc(F)c2)S(=O)(=O)N(C)C1c1ccc2ccccc2c1 (configuration not stated)	50*	nt	5	15
COc1ccc(Nc2cc(C)nc(Nc3ccc(NS(=O)(=O)c4cc(C(C)(C)C)ccc4OC)cc3)n2)cc1	nt	nt	43*	nt
O=[N+]([O-])c1nn(-c2cccc(Cl)c2)n(O)c1=NC1CCCCCC1	nt	nt	66*	nt
CCOC(=O)CCC(=O)N(Cc1ccccn1)c1nc2c(C(F)(F)F)cccc2s1	nt	nt	-15	nt
CSc1ccccc1OCc1cc(C(=O)N(C)Cc2cc(C)[nH]n2)no1	-5	-4	3	17
COc1ccc(CCNC(=O)/C=C/c2ccc(Cl)cc2Cl)cc1OC	nt	nt	3	nt
NNS(=O)(=O)c1ccc2c(c1)Cc1cc(S(=O)(=O)NN)ccc1-2	154*	0	-6	7
O=C(Cn1cncn1)NN=Cc1cc([N+](=O)[O-])ccc1O	nt	nt	40*	nt
CCOC(=O)c1c(NC(=O)c2cc(-c3cccc(O)c3)on2)sc(C(C)=O)c1C	-6	7	-8	0
Cn1cccc1/C=N/NC(=O)c1sc2cc(Cl)ccc2c1Cl	nt	6	nt	nt
COc1ccccc1C(=O)NCCC(=O)N1CC=C(c2ccccc2)CC1	0	nt	-22	132*
CCN1CCCc2cc(CN(CCN3CCOCC3)C(=S)Nc3cccc(Cl)c3)ccc21	-12	1	52*	3
CC1(C)CC(=O)C=C(c2ccc(COC(=O)/C=C/c3ccccc3)cc2)C1=O	-1	nt	nt	56*
CCOC(=O)c1nn(-c2ccc(F)cc2)c(=O)cc1NC(=O)c1cccc(Br)c1	nt	nt	-6	nt
Cc1nc2oc(-c3ccccc3)nc2cc1NC(=O)NCc1cccs1	nt	nt	-15	nt
O=c1ccc(-c2ccc(F)cc2)nn1CCNS(=O)(=O)c1ccc(Cl)c(Cl)c1	nt	nt	21	nt
CN1C2CCC1/C(=C/c1cccn1C)C(=O)/C2=C\c1cccn1C	+	-1	40	10
O=c1[nH]c(=O)n(C2CCCCC2)c(O)c1/C=C/C=Nc1ccccc1	96*	1	nt	2
O=C(Nc1nc(-c2ccccn2)cs1)c1ccccc1-n1cnnn1	6	3	81*	-1
S=C(NCc1ccccn1)NN=Cc1ccccn1	7	nt	61*	10
Cc1cc(NC(=O)c2ccc(Cc3ccccc3)cc2)on1	nt	nt	5	nt
SMILES	MazEF act	3CLpro inhibitor	PriA SSB inh	Y pestis TopoI
COc1cccc2c(=O)n(CC(=O)Nc3ccc(F)cc3)ccc12	-13	-2	104*	0
CC(=O)Nc1ccc(S(=O)(=O)NC[C@@H](c2ccsc2)N2CCCC2)cc1	nt	nt	-7	nt
O=C(NNC(=O)c1cccc2ccccc12)c1ccc(Br)cc1	66*	nt	-6	0
CCNc1nc2c(c(=O)n(C)c(=O)n2C)n1Cc1ccc(Cl)cc1	3	6	0	-2
C=CCOc1ccc(C(O)=C2C(=O)C(=O)N(CCN(C)C)C2c2cc(Br)c(O)c(OC)c2)cc1 (configuration not stated)	nt	nt	0	nt
O=C(CSc1nc(-c2ccccc2)cs1)Nc1nc(-c2ccccc2)ns1	nt	nt	-2	nt
Cc1cc(C)n(-c2nc(CCNC(=O)c3ccc(OC(F)(F)F)cc3)cs2)n1	nt	nt	0	nt
O=[N+]([O-])c1cnc(Nc2ccc(S(=O)(=O)Nc3nccs3)cc2)c([N+](=O)[O-])c1	nt	nt	38*	nt
COc1ccc(NC(=O)CN2CCN(c3nc(-c4cccc(OC)c4)cs3)CC2)cc1	-14	-1	-8	-4
Cc1ccc2[nH]c(-c3cccc(N)c3)cc2c1	9	-1	39*	-18
CCCc1nc(C)cc(N2CCN(c3ccccc3)CC2)n1	-10	0	9	1
COc1cc(/C=N\Nc2nc3ccccc3[nH]2)cc(OC)c1OC	5	-2	nt	-4
O=C(NCC(O)Cn1ccccc1=O)c1c(F)cccc1Cl (configuration not stated)	nt	nt	-1	nt
CC(O)(CNC(=O)c1ccno1)c1ccc2c(c1)OCO2 (configuration not stated)	nt	nt	-12	nt
CCOC(=O)c1cc(-c2ccc(N)cc2)sc1N	20	-4	50*	-27
Cc1cc(NC(=O)/C(C#N)=C/c2ccc(-c3ccc(SC(F)F)cc3)o2)n(-c2ccccc2)n1	405*	-2	-6	2
O=C(OC(c1ccccc1)c1nccc2ccccc12)c1cc([N+](=O)[O-])cc([N+](=O)[O-])c1 (configuration not stated)	8	-3	52*	4
COc1ccc(C(=O)Oc2ccc3nc(N4CCN(C)CC4)sc3c2)cc1	nt	nt	-9	nt
CN1CCCc2cc(CCNS(=O)(=O)c3cccs3)ccc21	nt	nt	71*	nt
O=C(Cn1cnc2ccccc21)N/N=C\c1c2ccccc2cc2ccccc12	nt	nt	-7	nt
CC(C)(C)c1ccc(OCCCn2c(=O)oc3ccccc32)cc1	nt	nt	-2	nt
COc1cc2nc(N3CCNCC3)nc(N)c2cc1OC	-3	2	46*	-5
O=C(CSc1nc(-c2cccs2)cc(C(F)(F)F)n1)N1CCOCC1	nt	nt	-1	nt
Cc1ccc2c(C)nc(Nc3nc(CSc4nnc(C)s4)cc(=O)[nH]3)nc2c1	96*	-2	-6	13
CCN1CCc2c(sc(NC(=O)Cc3ccccc3)c2C(N)=O)C1	10	1	1	-5
SMILES	MazEF act	3CLpro inhibitor	PriA SSB inh	Y pestis TopoI
COc1cc(/C=N/NC(=O)CC#N)ccc1OCc1ccccc1	nt	nt	+	nt
COc1cccc(C(=O)NCCNc2ccc(Nc3ccccn3)nn2)c1OC	nt	nt	1	nt
Cc1c(Cl)cccc1NC(=O)CSc1nc2c(-c3ccccc3)c[nH]c2c(=O)n1C	nt	nt	-17	nt
O=C(Oc1c(CN2CCOCC2)cc(Cl)c2cccnc12)c1ccccc1F	-3	-2	58*	17
Cc1cccc2sc(NC(=O)NC3CC(=O)N(c4cccc(F)c4)C3)nc12 (configuration not stated)	nt	nt	-3	nt
CCOc1ccc(NC(=S)Nc2cccc3cnccc23)cc1	3	-3	33	-6
NS(=O)(=O)c1ccc(CNC(=O)COc2ccc3c4c(c(=O)oc3c2)CCCC4)cc1	165*	-3	-6	11
FC(F)(F)c1ccccc1/C=C/c1nn2c(-c3ccncc3)nnc2s1	nt	nt	0	nt
COc1cc2nc(N(CCCN(C)C)C(=O)c3ccc(C(=O)c4ccccc4)cc3)sc2cc1OC	23	nt	37*!	-3
NC(=NOC(=O)CC(c1ccccc1)c1ccccc1)c1cccnc1	nt	nt	-14	nt
COc1ccc(CCN2C(=O)CSC2=NNC(=O)c2ccccc2F)cc1OC	nt	nt	-5	nt
Cc1c(OCC(=O)NCc2ccncc2)ccc2c3c(c(=O)oc12)CCCC3	53*	0	6	11

Bioassay records from PubChem BioAssay.
